About 79,000 compounds went through this panel and 15% of them were active in at least one assay; those are over-represented in the sample as a whole. A number with no mark means an inactive call. Active and inactive are the calls of the source. Rule as the data show it: active = growth inhibition above about 70%; inactive = the rest.
Key:
[1] = NCI Yeast Anticancer Drug Screen. Data for the rad52 strain (AID 147);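 also: 0% = growth of vehicle-treated control cultures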; settings: S. cerevisiae rad52 mutant growth inhibition, stronger effect = higher value
Summary of the method: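 Measured: yeast growth inhibition. System: strain with a defined DNA damage repair alteration. Reference: vehicle-treated control cultures.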

[2] = NCI Yeast Anticancer Drug Screen. Data for the wt1 strain (AID 149);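 also: 0% = growth of vehicle-treated wt1 cultures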; settings: S. cerevisiae wt1 strain (SPY 50644) growth inhibition, stronger effect = higher value
Summary of the method: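 Growth inhibition read against vehicle controls after compound exposure of the wt1 yeast strain.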

[3] = NCI Yeast Anticancer Drug Screen. Data for the rad50EPP+ strain (AID 151);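 also: 0% = growth of vehicle-treated control cultures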; settings: S. cerevisiae rad50 mutant strain, stronger effect = higher value
Summary of the method: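 One strain with a rad50 alteration (rad50EPP+) was compound-treated, its growth then compared to that of vehicle controls.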

[4] = NCI Yeast Anticancer Drug Screen. Data for the rad50 strain (AID 155);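 also: 0% = growth of vehicle-only cultures of the same strain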; settings: S. cerevisiae rad50 strain growth inhibition, stronger effect = higher value
Summary of the method: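 Readout: growth inhibition relative to vehicle-treated cultures. Compound exposure was carried out in a genetically defined yeast strain deficient in DNA damage repair.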

[5] = NCI Yeast Anticancer Drug Screen. Data for the mec2-1 strain (AID 157); settings: S. cerevisiae mec2-1 strain, stronger effect = higher value
Summary of the method: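 Test agents were screened against the mec2-1 yeast strain, with defined DNA repair or cell cycle alteration. Growth was scored as inhibition against vehicle-only controls.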

[6] = NCI Yeast Anticancer Drug Screen. Data for the rad14 strain (AID 159);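 also: 0% = growth of vehicle-treated control cultures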; settings: S. cerevisiae rad14 strain growth inhibition, stronger effect = higher value
Summary of the method: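 Growth inhibition vs vehicle controls; genetically altered yeast strain (DNA damage repair defect) treated with test compounds.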

[7] = NCI Yeast Anticancer Drug Screen. Data for the sgs1 mgt1 strain (AID 161);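 also: 0% = growth of cultures given vehicle only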; settings: S. cerevisiae sgs1 mgt1 strain, stronger effect = higher value
Summary of the method: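 Inhibition of yeast growth, normalised to vehicle-treated controls, is reported for a strain bearing genetic alterations in DNA damage repair.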

[8] = NCI Yeast Anticancer Drug Screen. Data for the CLN2oe strain (AID 163);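 also: 0% = growth of vehicle-only control cultures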; settings: S. cerevisiae CLN2oe strain, stronger effect = higher value
Summary of the method: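 Here, growth inhibition in a cell-cycle-altered yeast strain after compound exposure was quantified against vehicle control growth.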

[9] = NCI Yeast Anticancer Drug Screen. Data for the cln2 rad14 strain (AID 165);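 also: 0% = growth equal to vehicle treated cultures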; settings: S. cerevisiae cln2 rad14 strain, stronger effect = higher value
Summary of the method: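 Growth of compound-exposed yeast (cln2 rad14 genotype) measured and expressed as inhibition relative to vehicle.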

[10] = NCI Yeast Anticancer Drug Screen. Data for the bub3 strain (AID 167); settings: S. cerevisiae bub3 mutant strain, stronger effect = higher value
Summary of the method: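 Readout: yeast growth inhibition, expressed relative to vehicle-only wells. The test organism is a mutant strain from a panel with lesions in DNA repair or checkpoint genes.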

[11] = NCI Yeast Anticancer Drug Screen. Data for the wt2 strain (AID 169);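 also: 0% = growth of vehicle-treated yeast cultures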; settings: S. cerevisiae wt2 strain growth inhibition, stronger effect = higher value
Summary of the method: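 Genetically defined yeast strains from a DNA-repair/cell-cycle panel were used. Compound-exposed yeast growth was measured, and the inhibition was calculated relative to vehicle treatment.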

[12] = NCI Yeast Anticancer Drug Screen. Data for the mlh1 strain (AID 171);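 also: 0% = growth of vehicle-treated control cultures of the same strain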; settings: S. cerevisiae mlh1 strain growth inhibition, stronger effect = higher value
Summary of the method: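 Here the genetically defined yeast mutant is grown with each compound, and the extent to which its growth falls below that of vehicle-exposed cells is reported.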

[13] = NCI Yeast Anticancer Drug Screen. Data for the sgs1 strain (AID 173);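 also: 0% = growth of vehicle-only control cultures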; settings: S. cerevisiae sgs1 mutant, stronger effect = higher value
Summary of the method: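 Relative growth inhibition, referenced to vehicle, was determined in a yeast strain with a defined alteration affecting DNA damage repair or cell cycle control after compound exposure.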

[14] = NCI Yeast Anticancer Drug Screen. Data for the mlh1 rad18 strain (AID 175); settings: S. cerevisiae mlh1 rad18 strain growth inhibition, stronger effect = higher value
Summary of the method: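 In this whole-cell yeast screen, a strain with altered DNA damage repair is challenged with compound, and its growth is measured against matched vehicle-treated controls.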

[15] = NCI Yeast Anticancer Drug Screen. Data for the rad18 strain (AID 177); settings: S. cerevisiae rad18 mutant growth inhibition, stronger effect = higher value
Summary of the method: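 Screen uses a yeast strain with a defined lesion in DNA damage repair; compound effect is read as loss of growth compared to untreated vehicle cultures.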

[16] = at 5.0 µM (retest, dose inferred, filed as 0.5)
[17] = at 50.0 µM (retest, dose inferred, filed as 5.0)

Compound `O=C(N/N=C/c1ccc2c(c1)CCC2)c1ccccc1[N+](=O)[O-]` has a growth inhibition ([1]; at 1.2 µM) of -18%, a growth inhibition ([1]; at 3.7 µM) of -15% and a growth inhibition ([1]; at 11.0 µM) of -3%. For the same compound, the growth inhibition ([1]; at 33.0 µM) was -1%, the growth inhibition ([1]; at 100.0 µM) was 95% (active) and the growth inhibition ([2]; at 1.2 µM) was -17%. The growth inhibition ([2]; at 3.7 µM) was -7%, the growth inhibition ([2]; at 11.0 µM) was -21% and the growth inhibition ([2]; at 33.0 µM) was -16%. The growth inhibition ([2]; at 100.0 µM) was 96% (active), the growth inhibition ([3]; at 1.2 µM) was 8% and the growth inhibition ([3]; at 3.7 µM) was 15%. For the same compound, the growth inhibition ([3]; at 11.0 µM) was 21%, the growth inhibition ([3]; at 33.0 µM) was 0% and the growth inhibition ([3]; at 100.0 µM) was 23%. For the same compound, the growth inhibition ([4]; at 1.2 µM) was 5%, the growth inhibition ([4]; at 3.7 µM) was 26% and the growth inhibition [4, 16] was 62%. For the same compound, the growth inhibition ([4]; at 11.0 µM) was 35%, the growth inhibition ([4]; at 33.0 µM) was 18% and the growth inhibition [4, 17] was 98% (active). For the same compound, the growth inhibition ([4]; at 50.0 µM) was 88.4% (active), the growth inhibition ([4]; at 100.0 µM) was 94% (active) and the growth inhibition ([5]; at 1.2 µM) was 0%. For the same compound, the growth inhibition ([5]; at 3.7 µM) was -10%, the growth inhibition [5, 16] was 70% (active) and the growth inhibition ([5]; at 11.0 µM) was -9%. The growth inhibition ([5]; at 33.0 µM) was 7%, the growth inhibition [5, 17] was 99% (active) and the growth inhibition ([5]; at 50.0 µM) was 71.2% (active). The growth inhibition ([5]; at 100.0 µM) was 94% (active), the growth inhibition ([6]; at 1.2 µM) was -10% and the growth inhibition ([6]; at 3.7 µM) was -8%. The growth inhibition ([6]; at 11.0 µM) was 2%, the growth inhibition ([6]; at 33.0 µM) was 6% and the growth inhibition ([6]; at 100.0 µM) was 95% (active). The growth inhibition [7, 16] was -13%, the growth inhibition [7, 17] was 53% and the growth inhibition ([8]; at 1.2 µM) was -3%. The growth inhibition ([8]; at 3.7 µM) was -5%, the growth inhibition ([8]; at 11.0 µM) was 21% and the growth inhibition ([8]; at 33.0 µM) was 18%. For the same compound, the growth inhibition ([8]; at 100.0 µM) was 94% (active), the growth inhibition [9, 16] was 71% (active) and the growth inhibition [9, 17] was 70% (active). The growth inhibition ([10]; at 1.2 µM) was 5%, the growth inhibition ([10]; at 3.7 µM) was 19% and the growth inhibition [10, 16] was 34%. It also gave a growth inhibition ([10]; at 11.0 µM) of 23%, a growth inhibition ([10]; at 33.0 µM) of 33% and a growth inhibition [10, 17] of 49%. For the same compound, the growth inhibition ([10]; at 100.0 µM) was 96% (active), the growth inhibition ([11]; at 1.2 µM) was 16% and the growth inhibition ([11]; at 3.7 µM) was 12%. For the same compound, the growth inhibition ([11]; at 11.0 µM) was 12%, the growth inhibition ([11]; at 33.0 µM) was 37% and the growth inhibition ([11]; at 100.0 µM) was 97% (active). The growth inhibition ([12]; at 1.2 µM) was -19%, the growth inhibition ([12]; at 3.7 µM) was -20% and the growth inhibition ([12]; at 11.0 µM) was -43%. The growth inhibition ([12]; at 33.0 µM) was 18%, the growth inhibition ([12]; at 100.0 µM) was 95% (active) and the growth inhibition ([13]; at 1.2 µM) was 15%. The growth inhibition ([13]; at 3.7 µM) was 23%, the growth inhibition ([13]; at 11.0 µM) was 30% and the growth inhibition ([13]; at 33.0 µM) was 42%. For the same compound, the growth inhibition ([13]; at 100.0 µM) was 96% (active), the growth inhibition [14, 16] was 36% and the growth inhibition [14, 17] was 99% (active). The growth inhibition ([14]; at 50.0 µM) was 81.7% (active), the growth inhibition ([15]; at 1.2 µM) was 8% and the growth inhibition ([15]; at 3.7 µM) was 13%. For the same compound, the growth inhibition ([15]; at 11.0 µM) was 9%, the growth inhibition ([15]; at 33.0 µM) was 12% and the growth inhibition ([15]; at 100.0 µM) was 96% (active).
For `Cc1ccc(SSc2ccc(C)cc2[N+](=O)[O-])c([N+](=O)[O-])c1`, the growth inhibition ([1]; at 1.2 µM) was 5%, the growth inhibition ([1]; at 3.7 µM) was 19% and the growth inhibition ([1]; at 11.0 µM) was 38%. For the same compound, the growth inhibition ([1]; at 33.0 µM) was 77% (active), the growth inhibition ([1]; at 100.0 µM) was 86% (active) and the growth inhibition ([2]; at 1.2 µM) was -2%. For the same compound, the growth inhibition ([2]; at 3.7 µM) was 4%, the growth inhibition ([2]; at 11.0 µM) was 16% and the growth inhibition ([2]; at 33.0 µM) was 50%. The growth inhibition ([2]; at 100.0 µM) was 83% (active), the growth inhibition ([3]; at 1.2 µM) was 7% and the growth inhibition ([3]; at 3.7 µM) was 16%. For the same compound, the growth inhibition ([3]; at 11.0 µM) was 48%, the growth inhibition ([3]; at 33.0 µM) was 90% (active) and the growth inhibition ([3]; at 100.0 µM) was 87% (active). It also gave a growth inhibition ([4]; at 1.2 µM) of 8%, a growth inhibition ([4]; at 3.7 µM) of 15% and a growth inhibition [4, 16] of 54%. The growth inhibition ([4]; at 11.0 µM) was 33%, the growth inhibition ([4]; at 33.0 µM) was 68% and the growth inhibition [4, 17] was 90% (active). The growth inhibition ([4]; at 50.0 µM) was 69.5%, the growth inhibition ([4]; at 100.0 µM) was 86% (active) and the growth inhibition ([5]; at 1.2 µM) was -5%. It also gave a growth inhibition ([5]; at 3.7 µM) of 2%, a growth inhibition [5, 16] of 57% and a growth inhibition ([5]; at 11.0 µM) of 26%. The growth inhibition ([5]; at 33.0 µM) was 66%, the growth inhibition [5, 17] was 94% (active) and the growth inhibition ([5]; at 50.0 µM) was 78.7% (active). For the same compound, the growth inhibition ([5]; at 100.0 µM) was 86% (active), the growth inhibition ([6]; at 1.2 µM) was -6% and the growth inhibition ([6]; at 3.7 µM) was -10%. The growth inhibition ([6]; at 11.0 µM) was 10%, the growth inhibition ([6]; at 33.0 µM) was 74% (active) and the growth inhibition ([6]; at 100.0 µM) was 85% (active). The growth inhibition [7, 16] was -8%, the growth inhibition [7, 17] was 95% (active) and the growth inhibition ([8]; at 1.2 µM) was -11%. For the same compound, the growth inhibition ([8]; at 3.7 µM) was 0%, the growth inhibition ([8]; at 11.0 µM) was -9% and the growth inhibition ([8]; at 33.0 µM) was -5%. The growth inhibition ([8]; at 100.0 µM) was 72% (active), the growth inhibition [9, 16] was 37% and the growth inhibition [9, 17] was 86% (active). The growth inhibition ([10]; at 1.2 µM) was -3%, the growth inhibition ([10]; at 3.7 µM) was -3% and the growth inhibition [10, 16] was 26%. The growth inhibition ([10]; at 11.0 µM) was 2%, the growth inhibition ([10]; at 33.0 µM) was 84% (active) and the growth inhibition [10, 17] was 94% (active). For the same compound, the growth inhibition ([10]; at 100.0 µM) was 87% (active), the growth inhibition ([11]; at 1.2 µM) was -15% and the growth inhibition ([11]; at 3.7 µM) was -6%. For the same compound, the growth inhibition ([11]; at 11.0 µM) was 21%, the growth inhibition ([11]; at 33.0 µM) was 82% (active) and the growth inhibition ([11]; at 100.0 µM) was 85% (active). For the same compound, the growth inhibition ([12]; at 1.2 µM) was -14%, the growth inhibition ([12]; at 3.7 µM) was -8% and the growth inhibition ([12]; at 11.0 µM) was -1%. The growth inhibition ([12]; at 33.0 µM) was 66%, the growth inhibition ([12]; at 100.0 µM) was 87% (active) and the growth inhibition ([13]; at 1.2 µM) was 0%. The growth inhibition ([13]; at 3.7 µM) was 14%, the growth inhibition ([13]; at 11.0 µM) was 46% and the growth inhibition ([13]; at 33.0 µM) was 91% (active). For the same compound, the growth inhibition ([13]; at 100.0 µM) was 86% (active), the growth inhibition ([15]; at 1.2 µM) was -18% and the growth inhibition ([15]; at 3.7 µM) was -14%. The growth inhibition ([15]; at 11.0 µM) was 19%, the growth inhibition ([15]; at 33.0 µM) was 53% and the growth inhibition ([15]; at 100.0 µM) was 83% (active).

Source: PubChem BioAssay (NCI)
